PINK1 expr mod: PINK1 expression modulation. PINK1 immunofluorescence, high-content cytometry, 24 h. Potency, µM (highest dose often 76.6 µM), for inactives: top-dose activation (PINK1 increase), usual class: activators. 410,000 tested, 0.2% active. AID 624263; active = well fitted activation curve with a large enough effect; inconclusive = small, poorly fitted or top-dose-only effect; cell line not stated here; also: % of control where 0% means no effect; nearly all actives have a fitted effect of over 65% in size
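PINK1 protein level read as immunofluorescence by microplate cytometer in a fixed, stained stable cell line after 24 h exposure to five compound concentrations, with CCCP as control.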
Sfp PPTase inh: Sfp phosphopantetheinyl transferase inhibition. Biochemical Sfp PPTase activity, qHTS. Potency, µM, inactives show largest response in the series, negative = inhibition, actives largely listed as inhibitors. 310,000 tested, 3.5% active;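 also: the enzyme is Sfp with the accession as filed and its product quenches rhodamine fluorescence; 0% = enzyme reaction without inhibitor and -100% = no enzyme wells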
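Buffer: 50 mM Hepes-Na pH 7.6, 10 mM MgCl2, 0.01% Nonidet P-40, 0.01% BSA. Enzyme 15 nM, pre-exposed to compound 15 min; substrates then added and fluorescence change tracked over 30 min.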
VP16 counter: Gal4-VP16 reporter inhibition counter-screen | Drosophila S2 Gal4-VP16 UAS-luciferase, luminescence, 20 h | Potency, µM (doses to about 53.6 µM), for the others: at the top dose activity, negative = inhibition, actives largely listed as inhibitors | 310,000 tested, 3.5% active;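 also: Gal4-VP16 expression switched on by copper sulfate through the metallothionein promoter; % is scaled to controls: 0 for no effect and ±100 for the full control effect; nearly all actives have a fitted effect of over 50% in size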
RORgamma inh: ROR gamma (mouse) transcription inhibition | 310,000 tested, 5.4% active | Potency, µM (highest dose often 53.6 µM), for the others: top-dose activity change, negative = inhibition, actives largely listed as inhibitors | Drosophila S2 Gal4-RORgamma UAS-luciferase reporter, 20 h | AID 2551 | P51450; also: % is scaled to controls: 0 for no effect and ±100 for the full control effect; nearly all actives have a fitted effect of over 60% in size
Target sequence (P51450 whole entry, looked up, the tested form may be a part): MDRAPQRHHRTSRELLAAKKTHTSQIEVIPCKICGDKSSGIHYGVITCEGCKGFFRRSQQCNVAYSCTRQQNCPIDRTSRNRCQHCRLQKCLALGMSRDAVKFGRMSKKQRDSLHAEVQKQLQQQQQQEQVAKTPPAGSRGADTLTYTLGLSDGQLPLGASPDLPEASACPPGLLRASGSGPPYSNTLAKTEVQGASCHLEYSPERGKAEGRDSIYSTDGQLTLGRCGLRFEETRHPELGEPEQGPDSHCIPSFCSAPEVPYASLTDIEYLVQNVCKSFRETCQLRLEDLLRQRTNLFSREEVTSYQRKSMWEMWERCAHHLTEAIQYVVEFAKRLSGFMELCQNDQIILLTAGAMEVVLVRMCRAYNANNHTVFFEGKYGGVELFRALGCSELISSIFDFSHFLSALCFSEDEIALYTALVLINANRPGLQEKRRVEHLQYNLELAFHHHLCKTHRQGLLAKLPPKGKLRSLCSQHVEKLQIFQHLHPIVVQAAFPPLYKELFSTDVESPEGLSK
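ROR gamma transcriptional activity was tracked as Gal4-UAS luciferase output in stably transfected Drosophila Schneider cells, with compound added 1 hr before 700 uM copper sulfate induction and a 20 hr ambient-temperature incubation.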
ClpP mod: qHTS Assay for Activators of ClpP; ATP-dependent Clp protease proteolytic subunit (Bacillus subtilis (strain 168)), P80244; Potency, µM (titrated, usually from 57.5 µM), for the others: at the top dose activity change, negative = active; purified B. subtilis ClpP, FRET peptide cleavage, 20 min; AID 651965, 2013; 340,000 tested, 1.9% active; active = well fitted falling curve with a large enough effect; inconclusive = small, poorly fitted or top-dose-only effect; inactive = no such curve, though single readings can be large or run the other way; also: the source files actives as falling curves though it sought activators and does not explain the sign; nearly all actives have a fitted effect of over 65% in size
Target sequence (P80244 whole entry, looked up): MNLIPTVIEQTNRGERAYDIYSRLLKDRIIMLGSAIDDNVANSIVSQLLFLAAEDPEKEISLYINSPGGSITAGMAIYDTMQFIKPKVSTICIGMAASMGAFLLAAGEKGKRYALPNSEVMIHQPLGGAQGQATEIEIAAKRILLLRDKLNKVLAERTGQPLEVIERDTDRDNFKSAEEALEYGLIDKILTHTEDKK
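ClpP 10 microg/mL final, pH 8 Tris/KCl buffer with BSA, glycerol, Tween-20; compound pinned in; FRET-FV substrate; RT 20 min; Ex320/Em430; ΔFRET vs ADEP 5.8 microM, DMSO, no enzyme.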
Epigenetic derep: derepresses silenced GFP reporter in murine cells | AID 1865 | Potency, µM (top dose mostly 53.9 µM), for inactives: top-dose GFP activation, hits mostly activators | 280,000 tested, 0.2% active | murine LDR cells, GFP reporter derepression, 30 h; also: % of control where 0% means no effect; nearly all actives have a fitted effect of over 60% in size
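Reporter derepression read as number of fluorescent GFP-positive objects, 20-120 um in size, counted by laser-scanning cytometer. Mouse LDR line with an epigenetically silenced CMV-GFP locus; compound incubation 30 h, 37 C.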
* = called active by the depositor; [ ] = another dose, or the depositor's remark. In the library only some 8.1% were active in any assay of this set; here they are far more common. Unless noted, calls follow the shape of the dose curve; as a rule, active = well fitted curve in the direction sought with a large enough effect; inconclusive = small, poorly fitted or top-dose-only effect, or another doubt; inactive = no such curve, though single readings can be large; an effect the other way counts as inactive or inconclusive. Potency is read from the fitted curve at half-maximal effect.

Results for CCCCOC(=O)c1ccc(NC(=O)/C(C#N)=C/c2ccc(C)o2)cc1 ?
PINK1 expr mod: 2%; ClpP mod: 2%; Epigenetic derep: 10µM*

How did Cc1csc(N2CCN(c3cc4c(cc3Cl)nc(-c3ccncc3)n4CCCN3CCCC3)CC2)n1 do in these assays?
PINK1 expr mod: 5%; Sfp PPTase inh: inconclusive; VP16 counter: -8%; RORgamma inh: 0%; ClpP mod: -9%

How did O=[N+]([O-])c1ccc(-c2ccc(/C=N/O)o2)cc1 do in these assays?
PINK1 expr mod: 0%; Sfp PPTase inh: 0%; VP16 counter: 22%; RORgamma inh: 3%; ClpP mod: 0%; Epigenetic derep: 0%

What do the screens show for `COc1ccc(CN2CCN(CC3CC3)CC2CCO)c(C)c1C` (stereo not drawn)?
PINK1 expr mod: 0%; Sfp PPTase inh: 2%; ClpP mod: -1%

How did Cc1ccc2nc(N(CCCN(C)C)C(=O)c3ccc(S(=O)(=O)N4CCCCCC4)cc3)sc2c1 do in these assays?
PINK1 expr mod: -1%; Sfp PPTase inh: -20%; VP16 counter: inconclusive; RORgamma inh: 11µM*; ClpP mod: 1%

What do the screens show for `Cc1ccc2nc(SCc3nc4ccccc4c(=O)[nH]3)[nH]c2c1`?
PINK1 expr mod: -1%; Sfp PPTase inh: 45µM*; VP16 counter: inconclusive; RORgamma inh: -24%; Epigenetic derep: 0%

Results for CCN(C(=O)COC(=O)c1oc2ccc(OC)cc2c1C)C1CCS(=O)(=O)C1 (stereo not drawn) ?
PINK1 expr mod: 4%; ClpP mod: 8.9µM*

What do the screens show for `C[N+](C)(CCOc1ccccc1)Cc1ccccc1`?
PINK1 expr mod: 1%; ClpP mod: 1%

What do the screens show for `COc1ccc(O)c(/C=N/NC(=O)CCC(=O)Nc2cccc(C)c2)c1`?
PINK1 expr mod: 1%; Sfp PPTase inh: 14%; VP16 counter: inconclusive; RORgamma inh: 13µM*

Results for COc1ccc(NC(=O)c2c(NC(=O)CCC(=O)O)sc(-c3ccccc3)c2C)cc1 ?
PINK1 expr mod: 1%; Sfp PPTase inh: 16µM*; VP16 counter: -6%; RORgamma inh: 38%; ClpP mod: -1%; Epigenetic derep: -2%

Results for CCN(CC)c1ccc(/C=C/C(=O)C2C(=O)C=C(C)OC2=O)cc1 (stereo not drawn) ?
PINK1 expr mod: inconclusive; Sfp PPTase inh: -2%; VP16 counter: inconclusive; RORgamma inh: 13µM*; Epigenetic derep: 11µM*

Results for Fc1ccc(C2CC(c3cccs3)=NN2C(=S)Nc2ccccc2)cc1 (stereo not drawn) ?
PINK1 expr mod: -1%; Sfp PPTase inh: 14%; VP16 counter: -11%; RORgamma inh: 7.9µM*; ClpP mod: -4%; Epigenetic derep: 0%

Results for COc1ccc(NC(=S)N2CCCC2)cc1 ?
PINK1 expr mod: 0%; Sfp PPTase inh: 13%; VP16 counter: -5%; RORgamma inh: 7%; ClpP mod: 1%; Epigenetic derep: -1%

Results for COc1ccc(-c2nnc(NC(=O)CSc3ccccc3)s2)cc1OC ?
PINK1 expr mod: 8%; Sfp PPTase inh: 18%; VP16 counter: 22µM*; RORgamma inh: inconclusive; ClpP mod: 22µM*; Epigenetic derep: 1%

Results for CCOC(=O)c1c(NC(=O)/C=C\C(=O)O)sc(C)c1-c1ccccc1 ?
PINK1 expr mod: 0%; Sfp PPTase inh: 20%; VP16 counter: 26%; RORgamma inh: inconclusive; Epigenetic derep: 13%

What do the screens show for `O=C(O)c1cccc(COc2ccc(CO)cc2Cl)c1`?
PINK1 expr mod: 0%[38.3 µM]; Sfp PPTase inh: 7%; VP16 counter: 5µM*; RORgamma inh: 1.8µM*; ClpP mod: 1%; Epigenetic derep: -1%

What do the screens show for `COc1ccc(-c2nc(C#N)c(N3CCOCC3)o2)cc1OC`?
PINK1 expr mod: -2%; Sfp PPTase inh: 2%; VP16 counter: -6%; RORgamma inh: 14%; ClpP mod: 48%; Epigenetic derep: -1%

How did Cc1nnc(N2CCN(c3ccccc3F)CC2)c2c1nnn2Cc1ccccc1 do in these assays?
PINK1 expr mod: 2%; ClpP mod: inconclusive; Epigenetic derep: -2%

Results for CCc1nc2nc(C)cc(Nc3cc(C)ccc3C)n2n1 ?
PINK1 expr mod: 3%; ClpP mod: -1%; Epigenetic derep: 2%

What do the screens show for `ClC(Cl)(c1nnnn1-c1ccccc1)c1nnnn1-c1ccccc1`?
PINK1 expr mod: -2%; Sfp PPTase inh: 2.8µM*; VP16 counter: 5µM*; RORgamma inh: 10µM*; ClpP mod: 0%; Epigenetic derep: 0%

Results for COCCn1cc(C(=S)N2CCOCC2)c2ccccc21 ?
Sfp PPTase inh: inconclusive; VP16 counter: 9%; RORgamma inh: -15%; ClpP mod: 1%; Epigenetic derep: 3%

How did CC(C)Cn1cc(C(=O)NCc2cccs2)c2c3ccccc3n(C)c2c1=O do in these assays?
PINK1 expr mod: -3%[38.3 µM]; Sfp PPTase inh: -7%; VP16 counter: -4%; RORgamma inh: 8%; ClpP mod: 10µM*; Epigenetic derep: -1%

How did CCCCCCCCCCCCCCCCCCOC[C@@H](O)COP(=O)([O-])OCC[N+](C)(C)C do in these assays?
Sfp PPTase inh: -1%; VP16 counter: 2%; RORgamma inh: 25%; Epigenetic derep: 0%

What do the screens show for `COc1cccc(-c2nn(C)c3sc(C(=O)N4CCN(c5cccc(C)c5)C(C)C4)cc23)c1` (stereo not drawn)?
PINK1 expr mod: 8%; ClpP mod: inconclusive; Epigenetic derep: 0%

Results for CCCC(=O)OC1(C(=O)CO)CCC2C3CCC4=CC(=O)CCC4(C)C3C(O)CC21C (stereo not drawn) ?
Sfp PPTase inh: 24%; VP16 counter: -1%; RORgamma inh: 10%; Epigenetic derep: 2%

What do the screens show for `Cn1ncc(S(=O)(=O)Cc2ccccc2)c(Cl)c1=O`?
PINK1 expr mod: 1%; Sfp PPTase inh: 6.3µM*; VP16 counter: -5%; RORgamma inh: -3%; Epigenetic derep: inconclusive

How did Cc1ccc(-c2n[nH]c(=S)n2C)cc1Cl do in these assays?
PINK1 expr mod: -1%; Sfp PPTase inh: inconclusive; VP16 counter: 3.5µM*; RORgamma inh: 0.56µM*; ClpP mod: -2%; Epigenetic derep: 2%

What do the screens show for `Cc1ccccc1OCC(=O)Nc1ccc(C(=O)OCc2cc(=O)n3ccsc3n2)cc1`?
PINK1 expr mod: -2%; ClpP mod: -9%; Epigenetic derep: -1%

Source: PubChem BioAssay
